# Test results reported in PubChem BioAssay AID588850 (Sanford-Burnham Center for Chemical Genomics, 2011).
# Hit rate of the full screen: of about 360,000 compounds, about 3,100 (0.86%) were called active.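 How the source made its calls: active means at least 50% inhibition at 5 µM, scaled per plate between neutral and stimulator controls; inactive means the rest.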 What follows is part of a selection rich in actives, with near analogues and random picks from the rest.
# Assay: NF-kB reporter blockers in CF airway cells – cell-based, GFP fluorescence, uHTS, primary screen (AID 588850);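 further: PAF is a Pseudomonas aeruginosa culture filtrate used as stimulus; plate controls were PAF-stimulated DMSO wells for no effect and unstimulated DMSO wells for full effect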
# Details: KKLEB NF-kB-GFP reporter, PAF-induced, GFP fluorescence overnight; at 5 µM; stronger effect = higher value
row,Compound,inhibition
1,Cc1cc(C)c2c(c1)NP(=S)(c1ccccc1)N2 (centres undefined),24.3% (inactive)
2,Cc1cccc(NC(=O)OC2CN3CCC2CC3)c1 (centres undefined),9% (inactive)
3,COC(=O)C1=C(c2ccccc2OCc2ccccc2)C[C@@H]2CC[C@H]1N2C(=O)NCc1ccc(OC)cc1,-7.5% (inactive)
4,COc1ccc(-n2nnnc2C(c2cccc3ccccc23)N2CCC(n3c(=O)[nH]c4ccccc43)CC2)cc1 (centres undefined),53.2% (active)
5,CC(C)Oc1cccc(C(=O)C2CCCN(C3CCOCC3)C2)c1 (centres undefined),-10.1% (inactive)
6,O=c1[nH]c2ccccc2n1C1CCN(C(c2ccnc3ccccc23)c2nnnn2Cc2ccccc2)CC1 (centres undefined),39.9% (inactive)
7,C=CCN1C(=O)C2(C(C(=O)OCC)=C(N)Oc3c2c(=O)oc2ccccc32)c2ccccc21 (centres undefined),-5.7% (inactive)
8,COc1cccc(C(c2nnnn2-c2ccc3c(c2)OCCO3)N2CCC3(CC2)C(=O)NCN3c2ccccc2)c1OC (centres undefined),-0.8% (inactive)
9,CC[N+](CC)(CC)CCCCCCCCCC[N+](CC)(CC)CC,9.5% (inactive)
10,CN(C)CC1Oc2ccccc2OC1(O)c1ccccc1 (centres undefined),75.7% (active)
11,COC(=O)COc1cc(C)cc2oc(=O)c3c(c12)CCCC3,5.1% (inactive)
12,N=c1ccccn1Cc1ccccc1,14.3% (inactive)
13,CC(C)(C)c1ccc(OC(=O)N2CCCCC2)cc1,16% (inactive)
14,C[C@]12CC[C@H](O)C[C@H]1CC[C@@H]1C2CC[C@]2(C)[C@@H](C3=CC(=O)OC3)[C@@H](O)C[C@]12O (some centres undefined),53.2% (active)
15,COc1c(O)ccc2c1-c1c3c(cc4c1C(C2)N(C)CC4)OCO3 (centres undefined),-18.7% (inactive)
16,CCOC(=O)c1cccc(C2=C(CNC(=O)c3ccncc3)[C@H]3CC[C@@H](C2)N3Cc2ccccc2)c1,2.6% (inactive)
17,CCOP(=O)(OCC)C(NC(=O)NC)C(N)=O (centres undefined),-12.3% (inactive)
18,COC(=O)C1=C(c2ccccc2)C[C@@H]2CC[C@H]1N2C(=O)N1CCCCC1,-2.3% (inactive)
19,CN(C)CC1CCCCC1=O (centres undefined),6% (inactive)
20,Cc1nn(-c2ccccc2)c(C)c1NC(=O)COC(=O)Cc1ccccc1,5.1% (inactive)
21,CCOC(=O)C1(Cc2ccc(Cl)cc2)CCN(C(C)CCn2cccn2)CC1 (centres undefined),29.4% (inactive)
22,CCOP(=S)(OCC)SCOC(=O)NCC(=O)OC,-6.4% (inactive)
23,CCC(C)(O)C(=O)OC1C(=O)OC2CC3C(C)=CC(=O)C(O)C3(C)C3C4(O)OCC23C1C(C)C4O (centres undefined),91.3% (active)
24,CC=C(C)C(=O)OC1CCN2CC=C(COC(=O)C(O)(C(C)OC)C(C)(C)O)C12 (centres undefined),1.6% (inactive)
